Results published in paper PMC4336329 (PLoS ONE, 2015).
Hit rate of the full screen: of about 310,000 compounds, about 14,000 (4.5%) showed an effect of 50% or more. The effect is printed as a negative number. This is one part of a sample in which strong results are shown more often than they occur.

Molecular target: human ether-à-go-go-related gene (hERG) potassium channel (human, UniProt Q12809)
Assay: primary screen, population patch clamp on CHO cells stably expressing hERG; higher = less effect of the substance
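Further: peak tail current of the secondary pulse compared with the same well before compound.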

Sequence of human ether-à-go-go-related gene (hERG) potassium channel (Q12809 whole entry, looked up): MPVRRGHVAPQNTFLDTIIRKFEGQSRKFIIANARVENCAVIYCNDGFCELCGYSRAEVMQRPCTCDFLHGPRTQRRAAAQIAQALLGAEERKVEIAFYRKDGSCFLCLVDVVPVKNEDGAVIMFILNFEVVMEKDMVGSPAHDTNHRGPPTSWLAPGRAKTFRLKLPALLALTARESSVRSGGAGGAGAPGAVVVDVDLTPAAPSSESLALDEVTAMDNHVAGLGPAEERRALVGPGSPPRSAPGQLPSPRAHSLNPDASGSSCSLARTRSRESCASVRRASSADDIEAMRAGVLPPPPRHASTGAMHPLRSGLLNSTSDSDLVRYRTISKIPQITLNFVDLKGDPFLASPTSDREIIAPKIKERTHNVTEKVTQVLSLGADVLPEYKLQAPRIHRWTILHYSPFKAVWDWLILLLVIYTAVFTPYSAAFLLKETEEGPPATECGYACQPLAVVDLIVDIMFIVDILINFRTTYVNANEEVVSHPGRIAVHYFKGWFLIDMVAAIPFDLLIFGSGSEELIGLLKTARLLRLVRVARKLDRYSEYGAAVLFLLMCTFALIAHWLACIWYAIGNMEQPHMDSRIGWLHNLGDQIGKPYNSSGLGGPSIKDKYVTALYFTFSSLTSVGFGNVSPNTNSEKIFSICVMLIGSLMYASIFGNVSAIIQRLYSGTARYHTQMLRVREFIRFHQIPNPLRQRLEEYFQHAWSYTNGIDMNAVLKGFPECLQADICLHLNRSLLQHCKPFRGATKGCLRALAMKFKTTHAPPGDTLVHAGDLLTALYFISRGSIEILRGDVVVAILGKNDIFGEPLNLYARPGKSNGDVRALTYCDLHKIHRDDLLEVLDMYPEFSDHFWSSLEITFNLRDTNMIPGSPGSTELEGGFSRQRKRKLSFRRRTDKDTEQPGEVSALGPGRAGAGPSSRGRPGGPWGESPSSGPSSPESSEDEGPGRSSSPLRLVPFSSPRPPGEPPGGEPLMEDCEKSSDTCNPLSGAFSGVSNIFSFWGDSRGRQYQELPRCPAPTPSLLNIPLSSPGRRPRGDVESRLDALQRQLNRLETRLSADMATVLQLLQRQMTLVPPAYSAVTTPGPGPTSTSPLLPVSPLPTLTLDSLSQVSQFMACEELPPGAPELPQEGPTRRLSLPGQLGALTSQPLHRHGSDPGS

| Structure (SMILES) | hERG current change (%, negative = inhibition) at 10uM |
| --- | --- |
| O=C(CNC(=S)N(CCCN1CCOCC1)Cc1cccs1)NCCN1CCOCC1 | 9.17% |
| CCOC(=O)c1c(NC(=O)CN2CCN(C)CC2)sc(C(=O)Nc2ccccc2)c1C | -58.9% |
| COC(=O)c1ccc(N2CCN(C(=O)C3CC3)CC2)c([N+](=O)[O-])c1 | -7.61% |
| Cc1cc2oc(=O)c(CC(=O)NCCCO)c(C)c2c2occ(C(C)(C)C)c12 | -9.35% |
| CN(C)S(=O)(=O)c1cccc(NC(=S)N/N=C/C(c2ccccc2)c2ccccc2)c1 | 1.1% |
| CCOCCCNC(=O)c1c(C)c(C(=O)OCC)n(C)c1C | 15.3% |
| CCOc1ccc(NC(=O)NCc2ccco2)cc1 | 16.4% |
| Cc1ccccc1Cn1c(-c2ccc(=O)[nH]c2)nc2ccccc21 | -11.4% |
| COc1cc(NC(=O)c2cc3ccccc3o2)c(OC)cc1Br | 5.55% |
| c1ccc(C2c3[nH]c4ccccc4c3CCN2Cc2cccn2-c2cccnc2)nc1 (centres unmarked) | -23.7% |
| CN(Cc1ccco1)S(=O)(=O)c1nnc(NC(=O)c2ccccc2Cl)s1 | 15% |
| COC(=O)c1ccccc1C(=O)N1CCOCCN(C(=O)c2ccccc2C(=O)OC)CCOCC1 | 0.0748% |
| O=C(CC(=O)Nc1ccc(Cl)cc1)N/N=C\c1cccc(F)c1 | 16.6% |
| CCCCn1c(O)c(C=NCCN2CCCCC2)c(=O)[nH]c1=O | -2.31% |
| Cc1c(OCC(=O)NC2CCN(Cc3ccccc3)CC2)ccc2c3c(c(=O)oc12)CCC3 | -47.7% |
| CC1(C)SC(=S)N(/N=C/c2cccnc2)C1N(O)C(=O)Nc1ccccc1 (centres unmarked) | -5.91% |
| CCn1c(Cc2ccccc2)nnc1SCC(=O)Nc1nc(C)c(C)s1 | 9.3% |
| CC(C)c1ccc(NC(=O)c2cc3c(=O)n(C)c4ccccc4c3n2C)cc1 | 6.96% |
| CC(/C=N\NC(=O)CN1CCN(Cc2ccccc2)CC1)=C\c1ccco1 | -53.6% |

| Structure (SMILES) | hERG current change (%, negative = inhibition) at 10uM |
| --- | --- |
| COc1ccccc1N1CCN(CCN(C(=O)c2ccc(F)cc2)c2ccccn2)CC1.Cl | -78.8% |
| COc1ccc(NC(=S)N(CCCN2CCN(C)CC2)Cc2cccs2)cc1 | -53.4% |
| OC(COc1ccc(-c2ccccc2)cc1)CN1CCOCC1 (centres unmarked) | -19.7% |
| CC(C(=O)OCC(=O)Nc1cccc(S(=O)(=O)N2CCOCC2)c1)N1C(=O)c2ccccc2C1=O (centres unmarked) | -58% |
| O=C(CSc1nc(=O)n(CCN2CCOCC2)c2c1CCC2)Nc1ccc(OC(F)(F)F)cc1 | -71.8% |
| CCOC(=O)CN1C(=O)C(O)=C(C(C)=O)C1c1ccccc1 (centres unmarked) | 11.3% |
| CC(C)c1cc(CNC(=O)c2ccc(OC3CCN(Cc4ccccn4)CC3)cc2)on1 | -16.1% |
| CCOc1ccc(Cl)cc1S(=O)(=O)N1CCCC1 | -6.06% |
| CC1CCN(S(=O)(=O)c2ccc3ncn(CC(=O)N(C)C4CCCCC4)c(=O)c3c2)CC1 | -22.2% |
| COc1ccccc1NC(=O)CSc1ncn(-c2ccccc2)n1 | -41.1% |
| CCCc1nnc(NC(=O)c2ccncc2)s1 | -3.78% |
| CN(CC(O)COCc1ccc2c(c1)OCO2)C1CCCCC1.Cl (centres unmarked) | -20.6% |
| CCOC(=O)c1sc(=S)n(C)c1NC(=O)c1ccc(OC)cc1 | 17.4% |
| Cc1ccccc1C(=O)NC1CCN(CC(=O)Nc2ccc3c(c2)OCCO3)CC1 | 2.93% |
| COc1ccccc1/C=N/NC(=O)COCC(=O)N/N=C/c1ccccc1OC | 3.56% |
| CCN(CC)CCCN(C(=O)c1ccc(F)cc1)c1nc(-c2ccc(OC)cc2)cs1 | -75.1% |
| Cc1nc2sccn2c(=O)c1S(=O)(=O)NCCc1ccccc1 | -21.5% |
| CCOC(=O)N1CCN(S(=O)(=O)c2ccc(C(=O)N(CCCN(C)C)c3nc4ccc(Cl)cc4s3)cc2)CC1.Cl | -58.4% |
| Cc1ccccc1CNC(=O)C1CCC(=O)N(Cc2cccc(F)c2)C1 (centres unmarked) | -8.38% |

| Structure (SMILES) | hERG current change (%, negative = inhibition) at 10uM |
| --- | --- |
| O=C(CSc1nnc(-c2cccc(S(=O)(=O)N3CCOCC3)c2)n1C1CCCCCC1)NCc1ccccc1 | -17.5% |
| Cc1oc(-c2ccc(Cl)cc2)nc1CS(=O)CC(=O)NCCN1CCCCCC1 (centres unmarked) | -39.4% |
| CCOC(=O)COn1c(=O)c(-c2ccc(Cl)cc2)[n+]([O-])c2ccccc21 | -4.24% |
| CC(=O)Nc1ccc2c(c1)C(=O)N(c1cccc3ccccc13)C2=O | -9.32% |
| CCCCCC(=O)N1CC2(CC(c3cccc(NC(=O)CC)c3)=NO2)C[C@H]1C(N)=O (some centres unmarked) | -11.6% |
| CSc1nc(SC)c2c3c(oc2n1)COC(C)(C)C3 | 7.86% |
| O=C(NC(=S)N1CCN(C/C=C/c2ccccc2)CC1)c1ccco1 | -35% |
| O=C(Cc1cccs1)Nc1nnc(COc2ccccc2)s1 | 3.05% |
| CC1(C)CC(=O)c2cc(C(=O)N3CCCC(C)(C)C3)c(=O)n(-c3ccccc3)c2C1 | 11.5% |
| Cc1ccc(S(=O)(=O)N(CC(=O)NCc2cccnc2)c2ccc(F)cc2)cc1 | -61.2% |
| CC(C)CSC1=NSC2=NC(=O)/C(=C\c3cccs3)C(=N)N12 | 20.2% |
| CCOC(=O)c1cccc(NC(=O)/C(=C\c2ccccc2)NC(=O)c2ccccc2Cl)c1 | 3.62% |
| O=C(NNc1ccccn1)C(=O)NNS(=O)(=O)c1ccc(F)cc1 | 12.5% |
| Cc1ccc(CN(C(=O)Cn2nnc3ccccc32)C(C(=O)NCc2ccco2)c2cccs2)cc1 (centres unmarked) | -23.1% |
| O=C(CNC(=S)N(CCCN1CCOCC1)Cc1cccs1)NC1CCCCCCC1 | -61.1% |
| CCOC(=O)C1CCN(C(=O)CN2C(=O)c3ccccc3Sc3ncccc32)CC1 | 6.06% |
| CCCn1c(SCC(=O)Nc2ccccc2-c2ccccc2)nnc1-c1ccoc1C | -26% |
| COc1cc(NC(=O)C2=C(C)OCCS2)c(Cl)cc1C(=O)NCCN1CCN(C)CC1 | -47.1% |
